For 16 compounds, inhibition results are on record in ChEMBL document CHEMBL1961873, “Compounds: GSK PKIS; Assays: Nanosyn kinase panel” (2012).

Test [1] concerns the target T1, Serine/threonine-protein kinase Nek9 (Homo sapiens) (UniProt Q8TD19).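 Note: each value is a mean percent inhibition of NEK9.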
T1 sequence (whole entry): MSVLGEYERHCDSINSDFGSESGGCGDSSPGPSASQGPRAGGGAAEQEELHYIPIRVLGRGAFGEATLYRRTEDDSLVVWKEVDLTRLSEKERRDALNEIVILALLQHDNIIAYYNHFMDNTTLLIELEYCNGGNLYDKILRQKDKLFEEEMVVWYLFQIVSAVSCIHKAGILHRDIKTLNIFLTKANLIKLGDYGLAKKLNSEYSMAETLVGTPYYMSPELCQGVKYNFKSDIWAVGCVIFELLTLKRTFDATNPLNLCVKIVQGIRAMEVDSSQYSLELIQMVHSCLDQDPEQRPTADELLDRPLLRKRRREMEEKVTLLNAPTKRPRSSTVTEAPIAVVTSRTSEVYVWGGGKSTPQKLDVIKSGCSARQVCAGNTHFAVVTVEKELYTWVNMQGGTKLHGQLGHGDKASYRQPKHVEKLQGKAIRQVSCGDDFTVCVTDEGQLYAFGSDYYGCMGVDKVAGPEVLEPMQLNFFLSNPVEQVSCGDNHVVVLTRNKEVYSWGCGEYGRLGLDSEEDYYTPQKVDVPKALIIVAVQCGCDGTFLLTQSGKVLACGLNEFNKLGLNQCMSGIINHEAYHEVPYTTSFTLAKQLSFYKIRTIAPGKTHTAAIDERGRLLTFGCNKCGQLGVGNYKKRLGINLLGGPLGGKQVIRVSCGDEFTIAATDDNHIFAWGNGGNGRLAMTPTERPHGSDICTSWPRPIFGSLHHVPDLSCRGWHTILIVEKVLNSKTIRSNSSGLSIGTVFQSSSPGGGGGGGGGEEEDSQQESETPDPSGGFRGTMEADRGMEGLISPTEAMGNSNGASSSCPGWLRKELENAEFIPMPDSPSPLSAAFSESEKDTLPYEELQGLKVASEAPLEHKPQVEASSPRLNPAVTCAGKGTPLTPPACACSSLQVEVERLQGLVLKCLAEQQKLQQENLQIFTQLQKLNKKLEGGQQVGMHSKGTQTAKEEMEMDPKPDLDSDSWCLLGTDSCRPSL
To be noted: at 1 µM.

Test [2] concerns the target Serine/threonine-protein kinase PLK1 (Homo sapiens) (UniProt P53350). As to conditions: at 0.1 µM.
For test [3] the target is unchanged. To be noted: at 1 µM.
The target of test [4] is T2, Dual specificity protein kinase TTK (Homo sapiens) (UniProt P33981).
T2 sequence (whole entry): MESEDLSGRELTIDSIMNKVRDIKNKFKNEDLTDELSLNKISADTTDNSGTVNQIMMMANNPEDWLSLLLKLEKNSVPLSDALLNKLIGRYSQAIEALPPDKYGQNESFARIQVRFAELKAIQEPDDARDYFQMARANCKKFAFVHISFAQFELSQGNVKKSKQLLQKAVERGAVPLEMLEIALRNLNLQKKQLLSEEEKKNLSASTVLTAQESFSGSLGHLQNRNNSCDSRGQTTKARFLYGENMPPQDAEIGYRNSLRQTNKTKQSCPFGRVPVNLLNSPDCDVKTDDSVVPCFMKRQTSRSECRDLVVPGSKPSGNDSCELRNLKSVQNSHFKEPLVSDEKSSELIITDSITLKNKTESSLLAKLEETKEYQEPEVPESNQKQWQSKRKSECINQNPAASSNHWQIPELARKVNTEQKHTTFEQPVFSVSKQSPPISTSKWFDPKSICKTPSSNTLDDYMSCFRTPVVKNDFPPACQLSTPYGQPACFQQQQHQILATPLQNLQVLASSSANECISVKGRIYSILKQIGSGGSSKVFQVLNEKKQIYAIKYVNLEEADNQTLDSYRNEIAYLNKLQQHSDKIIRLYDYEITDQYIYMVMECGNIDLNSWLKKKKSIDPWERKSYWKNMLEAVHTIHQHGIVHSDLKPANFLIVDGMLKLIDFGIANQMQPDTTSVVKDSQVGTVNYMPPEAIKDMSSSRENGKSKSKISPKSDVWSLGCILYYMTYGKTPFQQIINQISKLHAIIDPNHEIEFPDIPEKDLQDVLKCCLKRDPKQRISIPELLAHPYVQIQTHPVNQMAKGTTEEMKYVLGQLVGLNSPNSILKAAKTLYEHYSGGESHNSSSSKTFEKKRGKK
As to conditions: at 0.1 µM.

Test [5] has as its system T3, Receptor-type tyrosine-protein kinase FLT3 (Homo sapiens), P36888 [D835Y].
T3 sequence (whole entry): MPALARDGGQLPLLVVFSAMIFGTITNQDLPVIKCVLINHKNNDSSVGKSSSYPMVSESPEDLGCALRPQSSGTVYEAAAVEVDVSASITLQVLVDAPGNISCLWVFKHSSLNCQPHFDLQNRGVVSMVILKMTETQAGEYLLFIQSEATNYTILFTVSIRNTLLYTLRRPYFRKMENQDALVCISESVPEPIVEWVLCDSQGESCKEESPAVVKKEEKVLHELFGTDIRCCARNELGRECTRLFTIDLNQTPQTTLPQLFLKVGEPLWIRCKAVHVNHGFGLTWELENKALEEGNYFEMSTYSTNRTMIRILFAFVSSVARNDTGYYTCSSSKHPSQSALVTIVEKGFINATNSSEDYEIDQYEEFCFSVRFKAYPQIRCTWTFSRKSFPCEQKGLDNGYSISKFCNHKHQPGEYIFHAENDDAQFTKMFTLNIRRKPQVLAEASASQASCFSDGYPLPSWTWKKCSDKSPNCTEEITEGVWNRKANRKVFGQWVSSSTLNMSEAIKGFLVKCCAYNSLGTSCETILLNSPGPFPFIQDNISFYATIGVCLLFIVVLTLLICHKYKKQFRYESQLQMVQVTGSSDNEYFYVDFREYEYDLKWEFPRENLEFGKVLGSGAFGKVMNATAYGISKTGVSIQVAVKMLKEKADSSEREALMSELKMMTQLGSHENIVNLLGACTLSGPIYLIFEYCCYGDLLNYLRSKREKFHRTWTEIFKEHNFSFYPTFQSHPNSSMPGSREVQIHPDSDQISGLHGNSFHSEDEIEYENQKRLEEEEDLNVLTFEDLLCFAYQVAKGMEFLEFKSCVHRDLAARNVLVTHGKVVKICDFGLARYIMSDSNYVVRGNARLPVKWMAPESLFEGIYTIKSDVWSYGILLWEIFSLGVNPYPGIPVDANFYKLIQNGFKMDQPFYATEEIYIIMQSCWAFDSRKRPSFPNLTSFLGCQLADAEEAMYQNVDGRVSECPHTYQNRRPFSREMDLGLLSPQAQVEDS
As to conditions: at 1 µM.

The target of test [6] is Vascular endothelial growth factor receptor 3 (Homo sapiens) (UniProt P35916). As to conditions: at 0.1 µM.
For test [7] the target is unchanged. To be noted: at 1 µM.
For test [8], the target named is Macrophage colony-stimulating factor 1 receptor (Homo sapiens) (UniProt P07333). To be noted: at 0.1 µM.
For test [9] the target is unchanged. To be noted: at 1 µM.
Test [10] concerns the target Tyrosine-protein kinase Fyn (Homo sapiens) (UniProt P06241). To be noted: at 0.1 µM.

Sequence of Vascular endothelial growth factor receptor 3 (Homo sapiens) (P35916 whole entry): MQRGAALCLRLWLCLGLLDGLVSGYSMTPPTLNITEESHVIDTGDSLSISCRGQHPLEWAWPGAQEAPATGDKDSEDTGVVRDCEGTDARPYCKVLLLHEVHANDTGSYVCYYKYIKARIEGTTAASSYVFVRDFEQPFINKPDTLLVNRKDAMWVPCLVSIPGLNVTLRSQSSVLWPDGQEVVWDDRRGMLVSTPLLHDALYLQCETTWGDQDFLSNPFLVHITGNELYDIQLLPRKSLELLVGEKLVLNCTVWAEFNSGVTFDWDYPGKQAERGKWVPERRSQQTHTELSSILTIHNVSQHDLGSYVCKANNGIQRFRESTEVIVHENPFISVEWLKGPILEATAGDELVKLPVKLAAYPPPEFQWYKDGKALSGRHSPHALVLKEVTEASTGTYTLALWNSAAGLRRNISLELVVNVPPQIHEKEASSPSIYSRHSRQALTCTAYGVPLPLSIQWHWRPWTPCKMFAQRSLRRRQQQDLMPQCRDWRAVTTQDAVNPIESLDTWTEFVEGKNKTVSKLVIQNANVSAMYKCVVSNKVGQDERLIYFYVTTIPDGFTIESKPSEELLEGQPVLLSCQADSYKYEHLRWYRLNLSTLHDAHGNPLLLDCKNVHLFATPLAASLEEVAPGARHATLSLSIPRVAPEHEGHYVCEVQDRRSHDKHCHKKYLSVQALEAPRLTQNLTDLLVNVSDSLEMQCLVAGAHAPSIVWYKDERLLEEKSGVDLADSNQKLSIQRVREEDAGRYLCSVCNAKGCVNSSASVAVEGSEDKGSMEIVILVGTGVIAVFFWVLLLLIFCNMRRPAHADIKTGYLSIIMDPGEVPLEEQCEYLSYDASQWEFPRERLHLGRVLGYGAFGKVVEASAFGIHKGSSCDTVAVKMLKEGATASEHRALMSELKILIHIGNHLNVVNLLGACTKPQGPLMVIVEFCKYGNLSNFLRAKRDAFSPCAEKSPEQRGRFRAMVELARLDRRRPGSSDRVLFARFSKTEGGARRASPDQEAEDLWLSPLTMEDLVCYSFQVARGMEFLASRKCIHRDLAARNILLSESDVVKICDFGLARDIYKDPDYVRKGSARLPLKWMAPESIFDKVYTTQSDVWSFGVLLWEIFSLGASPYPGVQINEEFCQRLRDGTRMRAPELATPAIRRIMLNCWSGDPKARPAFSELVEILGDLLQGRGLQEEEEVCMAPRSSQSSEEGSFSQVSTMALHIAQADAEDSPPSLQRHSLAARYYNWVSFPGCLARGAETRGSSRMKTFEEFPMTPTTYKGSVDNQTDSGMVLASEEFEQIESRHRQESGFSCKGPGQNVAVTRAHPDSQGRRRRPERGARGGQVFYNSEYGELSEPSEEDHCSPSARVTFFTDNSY
Sequence of Tyrosine-protein kinase Fyn (Homo sapiens) (P06241 2-537 limits assumed): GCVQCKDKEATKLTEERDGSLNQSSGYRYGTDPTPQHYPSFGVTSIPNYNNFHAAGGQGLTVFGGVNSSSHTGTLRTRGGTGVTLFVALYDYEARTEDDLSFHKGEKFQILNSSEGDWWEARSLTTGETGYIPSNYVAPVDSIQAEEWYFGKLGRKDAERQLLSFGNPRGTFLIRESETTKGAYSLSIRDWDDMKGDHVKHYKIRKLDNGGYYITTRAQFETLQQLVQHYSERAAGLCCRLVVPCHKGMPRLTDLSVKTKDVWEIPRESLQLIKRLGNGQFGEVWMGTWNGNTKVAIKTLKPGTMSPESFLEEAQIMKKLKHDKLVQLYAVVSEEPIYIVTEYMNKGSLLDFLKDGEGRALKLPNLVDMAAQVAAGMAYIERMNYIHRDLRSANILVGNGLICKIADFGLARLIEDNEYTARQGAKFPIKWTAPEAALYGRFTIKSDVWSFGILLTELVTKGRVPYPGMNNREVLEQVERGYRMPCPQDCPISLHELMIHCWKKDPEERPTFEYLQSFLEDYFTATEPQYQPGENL
Sequence of Serine/threonine-protein kinase PLK1 (Homo sapiens) (P53350 whole entry): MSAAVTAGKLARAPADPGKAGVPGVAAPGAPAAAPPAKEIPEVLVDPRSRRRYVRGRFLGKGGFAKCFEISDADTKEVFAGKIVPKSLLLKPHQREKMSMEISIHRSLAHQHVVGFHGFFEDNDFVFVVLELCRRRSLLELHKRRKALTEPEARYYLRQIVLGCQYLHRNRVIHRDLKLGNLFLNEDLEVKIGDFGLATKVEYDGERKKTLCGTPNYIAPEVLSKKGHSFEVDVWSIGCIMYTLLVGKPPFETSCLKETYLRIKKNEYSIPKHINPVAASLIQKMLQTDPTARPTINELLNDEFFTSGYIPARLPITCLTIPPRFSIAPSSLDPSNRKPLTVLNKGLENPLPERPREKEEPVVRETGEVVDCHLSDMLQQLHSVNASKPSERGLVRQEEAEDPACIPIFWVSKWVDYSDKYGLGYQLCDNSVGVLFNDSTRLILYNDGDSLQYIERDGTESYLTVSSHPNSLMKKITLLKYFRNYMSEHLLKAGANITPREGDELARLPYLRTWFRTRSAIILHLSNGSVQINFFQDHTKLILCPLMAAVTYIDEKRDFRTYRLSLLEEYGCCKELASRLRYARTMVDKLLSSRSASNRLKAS
Sequence of Macrophage colony-stimulating factor 1 receptor (Homo sapiens) (P07333 whole entry): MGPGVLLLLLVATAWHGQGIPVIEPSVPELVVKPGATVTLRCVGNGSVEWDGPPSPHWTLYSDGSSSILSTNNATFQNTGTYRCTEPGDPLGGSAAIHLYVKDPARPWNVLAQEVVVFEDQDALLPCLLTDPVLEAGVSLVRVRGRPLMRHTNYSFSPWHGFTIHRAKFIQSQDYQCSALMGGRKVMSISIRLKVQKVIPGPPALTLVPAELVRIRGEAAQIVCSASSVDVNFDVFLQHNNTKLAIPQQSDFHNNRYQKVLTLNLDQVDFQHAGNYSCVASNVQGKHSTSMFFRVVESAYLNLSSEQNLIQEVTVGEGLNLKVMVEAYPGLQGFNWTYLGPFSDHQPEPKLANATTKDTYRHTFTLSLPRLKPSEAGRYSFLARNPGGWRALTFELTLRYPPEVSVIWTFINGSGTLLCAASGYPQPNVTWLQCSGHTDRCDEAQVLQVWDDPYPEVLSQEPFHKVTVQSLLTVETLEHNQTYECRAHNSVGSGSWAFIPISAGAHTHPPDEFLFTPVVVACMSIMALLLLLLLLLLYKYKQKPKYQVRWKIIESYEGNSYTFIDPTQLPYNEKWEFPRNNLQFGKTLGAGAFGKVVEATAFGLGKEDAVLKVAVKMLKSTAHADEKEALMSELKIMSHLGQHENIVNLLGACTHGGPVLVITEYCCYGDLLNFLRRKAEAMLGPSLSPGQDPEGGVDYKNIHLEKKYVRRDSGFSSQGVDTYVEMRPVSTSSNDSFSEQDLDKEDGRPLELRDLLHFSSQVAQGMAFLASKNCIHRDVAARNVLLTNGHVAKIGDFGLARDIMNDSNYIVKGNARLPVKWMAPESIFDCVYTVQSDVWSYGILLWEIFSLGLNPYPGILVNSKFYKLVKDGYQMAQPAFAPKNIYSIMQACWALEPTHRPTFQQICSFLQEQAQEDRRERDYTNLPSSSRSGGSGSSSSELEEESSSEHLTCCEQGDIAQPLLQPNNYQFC

As usually defined, the inhibition is the drop in the measured response relative to a control, in per cent. Regarding `O=C1NC(=O)C(c2ccc(Cl)cc2)=C1Nc1ccc(Cl)c(C(=O)O)c1`, the inhibition in test [1] was -2.24%; in test [2], -1.32%; in [3], -2.04%; in [4], -4.32%; in test [5], 2.75%; in test [6] it was 1.23%. Besides, the inhibition in [7] came to 6.6%; in [8], 0.6%; in test [9], 2.16%; in test [10], 2.16%.

Consider `CCn1c(-c2nonc2N)nc2cnc(Oc3cccc(NC(=O)c4ccc(OCCN5CCOCC5)cc4)c3)cc21`, for which the inhibition was 17% in test [1]; 4.54% in test [2]; 2.83% in test [3]; 10.3% in [4]; -0.53% in [5]; -0.39% in test [6]. Moreover, the inhibition in test [7] turned out to be 0.92%; in test [8], 1.4%; in test [9], 2.86%; in [10], 1.07%.

Turning to `CS(=O)(=O)Nc1ccc(N/C=C2\C(=O)Nc3ccccc32)cc1`, the inhibition in test [1] is 9.7%; in test [2], -2.87%; in test [3] it was -1.15%; in [4], -2.98%; in [5] it was 59.1%; in test [6], 4.02%. The inhibition in [7] is 30.6%; in [8] it was 7.03%; in [9] it was 41.7%; in test [10] it was 0.12%.

In the case of `COC(=O)Nc1nc2cc(Oc3cccc(NC(=O)Nc4cc(C(F)(F)F)ccc4F)c3)ccc2[nH]1`, the inhibition in test [1] came to 0.95%; in test [2], 1.57%; in test [3], 0.56%; in test [4], 0.37%; in [5], 0.94%; in test [6], 1.33%. The inhibition in test [7] turned out to be 11.4%; in test [8], 4.37%; in [9], 27.8%; in test [10], 1.12%.

As for `Nc1nc(-c2ccccn2)c(-c2ccc3ncccc3n2)s1`, the inhibition in test [1] turned out to be 6.84%; in test [2] it was 2.47%; in test [3], 2.12%; in test [4], 4.02%; in test [5] it was 8.59%; in test [6], 1.06%. Besides, the inhibition was 2.46% in [7], 2.04% in test [8], 4.58% in [9] and -1.79% in test [10].

On to `Fc1cccc(COc2ccc(Nc3ncnc4sc(-c5cccs5)cc34)cc2Cl)c1`, for which the inhibition in test [1] was 2.21%; in [2] it was 1.64%; in test [3], 2.97%; in test [4] it was 2.43%; in test [5], 4.36%; in test [6], 3.77%. The inhibition in test [7] was found to be 3.65%; in [8], 0.1%; in test [9] it was 11.2%; in [10] it was 1.11%.

Regarding `N#Cc1c(NC(=O)c2cccc3ccccc23)sc2c1CCCC2`, the inhibition in test [1] was 4.88%; in test [2] it was 3.77%; in test [3], 9.99%; in [4], 11.9%; in test [5], -2.86%; in test [6] it was 0.07%. In addition, the inhibition in test [7] is -3.88%; in test [8], 0.85%; in test [9], 1.31%; in test [10], 2.07%.

Turning to `COc1cc(C=NNc2ncnc3c2cnn3-c2ccccc2)ccc1O`, the inhibition in test [1] worked out at 1.08%; in test [2], 2.41%; in test [3] it was 3.03%; in test [4], 3.02%; in test [5], 56.8%; in test [6], 5.09%. Moreover, the inhibition in test [7] came to 24.4%; in [8], 7.04%; in test [9] it was 26.8%; in [10], 11%.

Regarding `NC(=O)c1ccc(-c2nc(-c3ccccn3)c(-c3ccc4c(c3)OCO4)[nH]2)cc1`, the inhibition in test [1] was determined as 6.43%; in test [2] it was 5.18%; in [3] it was 2.1%; in [4] it was 6.47%; in [5], 1.63%; in [6], 0.44%. Also, the inhibition in test [7] is -0.31%; in test [8], 1.36%; in test [9] it was 2.49%; in test [10], 1.15%.

On to `O=C1NC(=O)C(N2CCc3ccccc32)=C1c1ccc(Cl)cc1`, for which the inhibition turned out to be 6.39% in test [1]; 3.88% in test [2]; 2.74% in test [3]; 7.71% in test [4]; 14.7% in test [5]; 1.62% in test [6]. For the same compound, the inhibition in [7] came to 0.97%; in test [8], 4.95%; in test [9], 4.62%; in test [10], 4.56%.

For the compound `CC(=O)Nc1cccc(C#Cc2cncnc2Nc2ccc(OCc3cccc(F)c3)c(Cl)c2)n1`, the inhibition is 2.5% in test [1]; -3.77% in [2]; -3.29% in test [3]; -1.68% in test [4]; 2.36% in [5]; -1.2% in test [6]. Also, the inhibition in [7] was -2.96%; in [8] it was 0.5%; in [9] it was -0.39%; in test [10] it was 1.08%.

As for `Cc1ccc(C(=O)NC2CCCCC2)cc1-c1ccc(C(=O)NCC2CC2)cc1`, the inhibition in test [1] is -4.93%; in test [2], 3%; in test [3], 2.23%; in test [4] it was 2.82%; in test [5] it was -1.53%; in test [6] it was 3.84%. In addition, the inhibition is 5.49% in test [7], -0.58% in [8], 5.17% in test [9] and -0.84% in test [10].

As for `CC1=C(C(=O)Nc2ccc3[nH]ncc3c2)C(c2ccc(Cl)c(Cl)c2)CC(=O)N1` (stereo not given), the inhibition was 3.13% in [1]; 2.57% in [2]; 1.43% in test [3]; 2.15% in [4]; 0.84% in test [5]; -2.61% in test [6]. In addition, the inhibition was 1% in [7], -0.52% in test [8], 1.97% in test [9] and 1.91% in test [10].

As for `CCn1c(-c2nonc2N)nc2cncc(C(=O)N3CCNCC3)c21`, the inhibition in [1] is 5.61%; in test [2], 5.97%; in test [3], 14.3%; in [4], 12.2%; in test [5], -1.93%; in test [6] it was 5.86%. The inhibition in test [7] was determined as 7.52%; in test [8], 4.42%; in [9], 5.74%; in test [10], 2.61%.

As to `NC(=O)c1cccc(Nc2nccc(Nc3cccc4[nH]ncc34)n2)c1`, the inhibition in test [1] is 7.1%; in test [2] it was -1.69%; in test [3], 3.37%; in test [4], -7.5%; in [5], 37.5%; in [6], 5.01%. Besides, the inhibition in test [7] came to 33.4%; in test [8], 3.46%; in test [9], 34.1%; in test [10], 85.9%.

On to `COc1cccc(-n2ncc3c(N/N=C/c4cccc(F)c4)ncnc32)c1`, for which the inhibition in test [1] was 3.11%; in test [2] it was 3.32%; in test [3], 3.39%; in test [4] it was 6.88%; in test [5], 14.1%; in test [6] it was -8.81%. Further, the inhibition was -1.89% in test [7], -0.57% in [8], 3.43% in test [9] and 4.02% in [10].
